21 compounds from PubChem BioAssay (NCI) can be followed below.

Each structure is given as a SMILES string. This is part of a sample that, as a whole, favours compounds with a hit. Of some 79,000 tested, about 15% had one in any assay. Unmarked numbers belong to inactive results. Active and inactive are the calls of the source. No stated cut-off is given here; in the data, active means growth inhibition above about 70%; inactive means the rest.

Test [1] in a line: NCI Yeast Anticancer Drug Screen. Data for the rad50 strain (AID 155).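 Further: 0% = growth of vehicle-only cultures of the same strain.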 The conditions noted are these: S. cerevisiae rad50 strain growth inhibition; at 50.0 µM; active compounds read high. In short, it runs like this: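 Compounds were tested on a yeast strain with an engineered DNA damage repair alteration; the reported value is growth inhibition normalised to vehicle treatment.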
Test [2] can be described thus: NCI Yeast Anticancer Drug Screen. Data for the mec2-1 strain (AID 157). As to conditions: S. cerevisiae mec2-1 strain, at 50.0 µM, active compounds read high. In short, it runs like this: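 Mutant yeast (mec2-1) grown with compound; growth inhibition relative to vehicle control reported.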
The nature of test [3]: NCI Yeast Anticancer Drug Screen. Data for the sgs1 mgt1 strain (AID 161).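 Further: 0% = growth of cultures given vehicle only.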 The conditions noted are these: S. cerevisiae sgs1 mgt1 strain, at 50.0 µM, active compounds read high. In short, it runs like this:
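This yeast growth screen uses a strain with defined DNA-repair lesions; compound-treated growth is compared with vehicle-treated growth.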

Test [4] in a line: NCI Yeast Anticancer Drug Screen. Data for the cln2 rad14 strain (AID 165).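 Further: 0% = growth equal to vehicle treated cultures.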 As to conditions: S. cerevisiae cln2 rad14 strain, at 50.0 µM, active compounds read high. In short, it runs like this: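 Readout is yeast growth inhibition versus vehicle-treated controls, using a strain with cln2 and rad14 alterations exposed to compound.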
A short description of test [5]: NCI Yeast Anticancer Drug Screen. Data for the bub3 strain (AID 167). As to conditions: S. cerevisiae bub3 mutant strain, at 50.0 µM, active compounds read high. In short, it runs like this: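 Growth of a checkpoint-deficient yeast mutant is measured after compound exposure. Values represent inhibition relative to vehicle.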
Test [6] can be described thus: NCI Yeast Anticancer Drug Screen. Data for the mlh1 rad18 strain (AID 175). As to conditions: S. cerevisiae mlh1 rad18 strain growth inhibition; at 50.0 µM; active compounds read high. In short, it runs like this:
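Genetically defined yeast (DNA repair-deficient) exposed to compounds; growth inhibition determined relative to vehicle.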

On to `N#Cc1ccccc1NC(=O)Nc1ccc(Cl)cc1Cl`, for which the growth inhibition was 16.4% in test [1]; -7.35% in test [2]; 27% in test [3]; -0.25% in test [4]; 4.35% in test [5]; 10.6% in test [6].
Turning to `O=C1C(Cl)=C(NCCCN2CCN(CCCNC3=C(Cl)C(=O)c4ccccc4C3=O)CC2)C(=O)c2ccccc21`, the growth inhibition in test [1] is 44.5%; in test [2] it was 27.8%; in test [3], 33.1%; in test [4] it was 9.45%; in test [5], 6.35%; in test [6] it was 33.6%.
In the case of `Cc1ccc(Nc2nc(C)c(C(=O)CC(=O)C(=O)Nc3c(C)cccc3C(C)(C)C)s2)cc1`, the growth inhibition in test [1] is 14.2%; in test [2] it was -17.6%; in test [3], -0.4%; in test [4], -19.2%; in test [5] it was -1.05%; in test [6] it was 2.85%.
As to `Cc1cc(Cl)cc2c1NC(=O)C2(O)CC(=O)c1ccco1` (stereo unspecified), the growth inhibition in test [1] was 6.55%; in test [2], -12.4%; in test [3], -13.8%; in test [4], 9.65%; in test [5] it was -11.7%; in test [6], -4.65%.
`CC(C)(C)CC(CC(C)(C)C)C(=O)O`: the growth inhibition in test [1] is 28.9%; in test [2] it was -1.2%; in test [3] it was -3.5%; in test [4] it was 1.85%; in test [5] it was 4.05%; in test [6], 21.3%.
For `COc1ccc(C2CC(C)(O)Oc3cc4c(cc32)OCO4)cc1` (stereo unspecified), the growth inhibition in test [1] was 47.5%; in test [2], 26.3%; in test [3], 13.7%; in test [4] it was 43.6%; in test [5], 44.9%; in test [6], 27.1%.
Consider `COC(=O)C1=CN(c2ccccc2)C(=O)C1`, for which the growth inhibition in test [1] is 5.5%; in test [2], -14.3%; in test [3], -6.95%; in test [4] it was -26.1%; in test [5] it was -8.7%; in test [6] it was 7.45%.
On to `Cc1cc(NC(=O)C(=O)CC(=O)c2cccnc2)no1`, for which the growth inhibition in test [1] was -59%; in test [2], -1.8%; in test [3], -8.2%; in test [4] it was -52.1%; in test [5], -6.2%; in test [6], -4.15%.
On to `CN(C)c1ccc2oc3ccccc3c2c1`, for which the growth inhibition in test [1] is -4.5%; in test [2], -4.5%; in test [3] it was -21.4%; in test [4], -23.9%; in test [5], 5.35%; in test [6] it was -26.4%.
Take `O=c1c2ccccc2n2c(-c3ccccc3O)nnc2n1-c1ccccc1`: the growth inhibition in test [1] was 6.5%; in test [2], 14.8%; in test [3] it was 35.1%; in test [4] it was 26.2%; in test [5], 6.6%; in test [6] it was 18.2%.
As to `N#Cc1ccc(CC(O)(c2ccccc2)c2ccccc2)cc1`, the growth inhibition in test [1] is 4.6%; in test [2], -1.25%; in test [3], -1.3%; in test [4], -12.6%; in test [5], 3.25%; in test [6] it was -9.7%.
`Cc1ccc(S(=O)(=O)OC[C@H]2CC=CC[C@@H]2COS(=O)(=O)c2ccc(C)cc2)cc1`: the growth inhibition in test [1] is -18.6%; in test [2], 31.6%; in test [3], 0.6%; in test [4], -29.6%; in test [5] it was 3.2%; in test [6], -6.1%.
`O=C(O)C(C(C(=O)O)P(=O)(O)O)P(=O)(O)O` (stereo unspecified): the growth inhibition is -17.9% in test [1]; -30.8% in test [2]; -50.6% in test [3]; -38.8% in test [4]; -12.2% in test [5]; -62.3% in test [6].
In the case of `COc1ccc(CNc2ccccc2C(=O)O)cc1OC`, the growth inhibition in test [1] was 11.2%; in test [2], 2.8%; in test [3] it was -1.95%; in test [4], 31.4%; in test [5], 32.8%; in test [6], 8.65%.
For the compound `CCCCOC(=O)c1ccc(OC(=O)Nc2ccc(Cl)cc2)cc1`, the growth inhibition was 10.4% in test [1]; 42.3% in test [2]; 39% in test [3]; -11.2% in test [4]; 78.7% (active) in test [5]; 30.2% in test [6].
Regarding `CC[N+]1(C)CCC(O)(c2ccccc2)C(C(=O)c2ccccc2)C1` (stereo unspecified), the growth inhibition was 3.5% in test [1]; -6.1% in test [2]; -5.55% in test [3]; 34.1% in test [4]; 6.1% in test [5]; 11.3% in test [6].
Turning to `CC(C)C(O)C[N+](=O)[O-]` (stereo unspecified), the growth inhibition is 66.3% in test [1]; 6.8% in test [2]; 20.3% in test [3]; 6.25% in test [4]; 13.6% in test [5]; 16.6% in test [6].
As to `O=c1c2c(oc3c(Cl)cc(Cl)cc13)CCCC2`, the growth inhibition in test [1] is 13.3%; in test [2], -19.6%; in test [3] it was -1.8%; in test [4], 7.6%; in test [5] it was 5.8%; in test [6], 4.05%.
As for `Cc1cnc2nc(C)c(C)nc2n1`, the growth inhibition in test [1] was 12.3%; in test [2] it was 1.55%; in test [3], 2.35%; in test [4] it was -0.95%; in test [5] it was -0.85%; in test [6], 4.95%.
`CC1CNC(C)(C)O1` (stereo unspecified): the growth inhibition in test [1] was 36.5%; in test [2], 10.9%; in test [3], 18.9%; in test [4], 23.6%; in test [5] it was 11.6%; in test [6], 29.4%.
Regarding `C=CCN1COc2c(cc3c4c(cccc24)C(=O)O3)C1`, the growth inhibition in test [1] was -0.25%; in test [2], -4.25%; in test [3], 10.1%; in test [4] it was 8.35%; in test [5], 6.35%; in test [6], 8.35%.
